Inconclusive results are not listed. A number with no mark means an inactive call. Calls of active or inactive are those of the source. Unless noted, calls come from the whole dose curve; as a rule, active = well fitted curve in the direction sought with a large enough effect in the repeat runs; inconclusive = weak or mixed curves; inactive = no such curve, though single readings can be large; an effect the other way counts as inactive or inconclusive.

The values that follow come from PubChem BioAssay (Tox21).

Assay [1] in a line: qHTS assay to identify aromatase inhibitors - cell viability counter screen (AID 743084).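 Note: cells stimulated with testosterone during compound exposure; nearly all actives have a fitted effect of over 55% in size.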
The target of assay [2] is Aryl hydrocarbon receptor (Homo sapiens) (UniProt P35869). Kind of assay: qHTS assay to identify small molecule that activate the aryl hydrocarbon receptor (AhR) signaling pathway (AID 743085).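 For activation: HG2L7.5c1 human HepG2 liver cells with stably integrated DRE-driven firefly reporter; series mostly up to about 70 µM.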 Note: nearly all actives have a fitted effect of over 15% in size. Note: potency is the fitted concentration of half-maximal effect. The essentials: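 HepG2 cells stably carrying a 20-DRE firefly luciferase reporter (HG2L7.5c1) treated with compound for 24 hr at 37C. Luciferase read by ONE-Glo luminescence, with CellTiter-Fluor viability read first.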
Sequence of Aryl hydrocarbon receptor (Homo sapiens) (P35869 whole entry, looked up): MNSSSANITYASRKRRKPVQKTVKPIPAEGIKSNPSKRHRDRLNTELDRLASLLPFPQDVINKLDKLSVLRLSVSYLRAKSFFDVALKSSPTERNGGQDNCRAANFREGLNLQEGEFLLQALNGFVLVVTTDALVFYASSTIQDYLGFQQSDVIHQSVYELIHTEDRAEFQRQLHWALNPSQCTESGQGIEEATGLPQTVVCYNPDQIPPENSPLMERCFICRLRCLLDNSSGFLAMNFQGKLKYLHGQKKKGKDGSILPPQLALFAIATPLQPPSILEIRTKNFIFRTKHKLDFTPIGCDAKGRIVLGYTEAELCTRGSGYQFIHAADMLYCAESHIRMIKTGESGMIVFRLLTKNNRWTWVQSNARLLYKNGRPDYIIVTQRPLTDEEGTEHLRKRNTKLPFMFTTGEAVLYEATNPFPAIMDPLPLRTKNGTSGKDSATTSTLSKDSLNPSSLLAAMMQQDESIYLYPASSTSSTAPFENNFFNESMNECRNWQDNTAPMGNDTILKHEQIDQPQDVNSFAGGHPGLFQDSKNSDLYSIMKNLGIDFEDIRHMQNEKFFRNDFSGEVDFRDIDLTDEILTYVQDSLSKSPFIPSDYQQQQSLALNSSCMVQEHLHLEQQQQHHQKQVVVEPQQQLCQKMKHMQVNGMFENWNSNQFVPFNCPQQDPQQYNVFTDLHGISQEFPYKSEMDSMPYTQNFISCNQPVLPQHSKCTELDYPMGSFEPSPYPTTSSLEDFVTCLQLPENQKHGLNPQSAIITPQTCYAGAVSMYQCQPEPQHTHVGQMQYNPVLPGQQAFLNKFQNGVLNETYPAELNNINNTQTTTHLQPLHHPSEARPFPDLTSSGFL

The nature of assay [3]: qHTS assay to identify small molecule that activate the aryl hydrocarbon receptor (AhR) signaling pathway - cell viability counter screen (AID 743086). Note: series mostly up to about 70 µM; nearly all actives have a fitted effect of over 45% in size. In outline: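 HepG2-AhR-luc (HG2L7.5c1) cells, 4000/well, treated 24 h at 37 C with compound; viability measured as CellTiter-Fluor fluorescence after 30 min in the same wells as the luciferase read.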
The nature of assay [4]: qHTS assay to identify small molecule antagonists of the peroxisome proliferator-activated receptor gamma (PPARg) signaling pathway - cell viability counter screen (AID 743194). Note: nearly all actives have a fitted effect of over 55% in size. The essentials: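 Cytotoxicity counter screen in PPARg-bla HEK293H cells, same wells as reporter assay. Compounds plus 50 nM rosiglitazone (final) for 17 h at 37 C, then viability read by CellTiter-Glo luminescence.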

A short description of assay [5]: qHTS assay for small molecule agonists of the antioxidant response element (ARE) signaling pathway (AID 743202; active = well fitted activation curve with a large enough effect in the signal ratio in the repeat runs, not every such curve was filed as active; the % refers to the signal ratio). The essentials:
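Agonist mode reporter screen: HepG2 cells with ARE-controlled beta-lactamase are incubated with test compounds for 16 h at 37 C, and beta-lactamase activity is measured as fluorescence of cleaved B/G FRET substrate.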

Assay [6] can be described thus: qHTS assay for small molecule agonists of the antioxidant response element (ARE) signaling pathway - cell viability counter screen (AID 743203; calls by dose curve; note: nearly all actives have a fitted effect of over 55% in size). In outline:
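Cells (ARE-bla HepG2, 2,000/well) receive DMSO-dissolved compounds after a 5 hrs rest. Plates incubate 16 hrs at 37C/5% CO2. CellTiter-Glo luminescence is then recorded after 30 min at room temperature.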

Assay [7] is described as follows: qHTS assay for small molecule activators of the heat shock response signaling pathway - cell viability counter screen (AID 743209). Note: nearly all actives have a fitted effect of over 50% in size. In outline:
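Quantitative HTS format, Tox21 10K library. HeLa cells carrying an HSE-driven beta-lactamase reporter were treated 5 h at 37 C, then assessed for viability by CellTiter-Glo luminescence.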

The target in assay [8] is Peroxisome proliferator-activated receptor gamma (Homo sapiens) (UniProt P37231). Kind of assay: qHTS assay to identify small molecule agonists of the peroxisome proliferator-activated receptor gamma (PPARg) signaling pathway (AID 743094; active = well fitted activation curve with a large enough effect in the signal ratio in the repeat runs, not every such curve was filed as active; the % refers to the signal ratio). In outline: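 Stably transfected HEK293H cells (GeneBLAzer PPARg UAS-bla) were incubated with test substances for 17 h at 37C after a 5 h pre-incubation; beta-lactamase activity was then detected by FRET substrate fluorescence.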
Sequence of Peroxisome proliferator-activated receptor gamma (Homo sapiens) (P37231 whole entry, looked up): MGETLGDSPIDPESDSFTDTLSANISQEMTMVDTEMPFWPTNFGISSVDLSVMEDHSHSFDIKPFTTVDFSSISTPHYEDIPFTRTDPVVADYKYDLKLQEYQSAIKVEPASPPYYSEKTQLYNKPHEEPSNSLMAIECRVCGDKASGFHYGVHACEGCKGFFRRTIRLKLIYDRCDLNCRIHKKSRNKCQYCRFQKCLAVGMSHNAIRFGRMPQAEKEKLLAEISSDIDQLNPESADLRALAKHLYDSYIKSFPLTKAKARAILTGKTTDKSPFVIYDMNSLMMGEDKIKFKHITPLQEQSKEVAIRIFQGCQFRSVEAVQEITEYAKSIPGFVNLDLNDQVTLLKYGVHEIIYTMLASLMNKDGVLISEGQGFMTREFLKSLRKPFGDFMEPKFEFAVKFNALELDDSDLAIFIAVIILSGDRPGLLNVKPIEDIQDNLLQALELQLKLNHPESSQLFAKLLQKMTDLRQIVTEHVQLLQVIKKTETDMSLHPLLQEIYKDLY

Assay [9] has the same target. The assay can be described thus: qHTS assay to identify small molecule antagonists of the peroxisome proliferator-activated receptor gamma (PPARg) signaling pathway (AID 743191; calls by dose curve; note: series mostly up to about 63 µM; nearly all actives have a fitted effect of over 30% in size). The essentials: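 GeneBLAzer PPARg UAS-bla HEK293H cells, 5 h post-plating, exposed to compounds 17 h at 37C. LiveBLAzer B/G FRET substrate added for 1 h at room temperature; beta-lactamase reporter read by fluorescence intensity.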

Assay [10] can be described thus: qHTS assay for small molecule activators of the heat shock response signaling pathway (AID 743210; active = well fitted activation curve with a large enough effect in the signal ratio in the repeat runs, with a control signal flat, not every such curve was filed as active; the % refers to the signal ratio;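 note: HeLa cells with beta-lactamase reporter driven by heat shock elements; series mostly up to about 63 µM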). In outline:
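Quantitative high-throughput format using an engineered HeLa line in which heat shock response elements drive beta-lactamase; after 5 h with compound, cells received a B/G FRET substrate and fluorescence was read.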
% is set by controls: 0 for no effect and ±100 for the full control effect.

In the case of `O=C(O)/C=C/c1ccccc1`, the Potency entry in assay [1], in assay [2], in assay [3] and in assay [5] was “inactive” in each case. Besides, the call in [4], in assay [6] and in assay [7] was inactive.

With `CCCCOC(=O)C(=O)OCCCC`, the Potency entry in assay [1], in [2], in [9] and in assay [5] was “inactive” each time. Further, the compound was classed as inactive in [8], in assay [4], in [6], in [7] and in assay [10].

In the case of `O=CO`, the activity change, negative = cytotoxicity in assay [1] was -4.37% [at 8.47 µM]; in [4] it was 15.3% [at 5.95 µM]; in assay [7] it was 8.14% [at 5.95 µM]. Moreover, the values for the activation in [2], in assay [5] and in [10] were 0.579% [at 8.47 µM], -2.02% [at 8.36 µM] and -1.54% [at 5.95 µM], respectively. The viability change, negative = cytotoxic in assay [3] is -0.0332% [at 8.47 µM]; in assay [6], -3% [at 8.36 µM].

Regarding `CCCCOC(=O)C(C)OC(=O)CCC` (stereo unspecified), the Potency result in [1], in assay [2] and in assay [5] was “inactive” throughout. The compound was classed as inactive in assay [8], in assay [4], in assay [6], in assay [7] and in [10].

For the compound `CC1CCC(C(C)(C)S)C(=O)C1` (stereo unspecified), the Potency result in assay [1], in [2], in [3] and in assay [9] was “inactive” each time. Also, the outcome in [4], in assay [6], in [7] and in [10] was inactive.

Take `Nc1ccc(/C=C/c2ccc(N)cc2S(=O)(=O)O)c(S(=O)(=O)O)c1`: the Potency result in assay [1], in assay [2] and in assay [3] was “inactive” in each case. In addition, the activity change, negative = cytotoxicity in assay [4] was -0.597% [at 0.55 µM]; in assay [7] it was 6.28% [at 0.55 µM]. For the same compound, the results for the activation in assay [5] and in assay [10] were -8.26% [at 0.756 µM] and 0.7% [at 0.55 µM], respectively. In addition, the viability change, negative = cytotoxic in assay [6] is -11% [at 0.756 µM].

As for `O=C(Nc1cccc(C2=NCCN2)c1)Nc1cccc(C2=NCCN2)c1`, the Potency result in assay [1], in assay [2], in [9] and in assay [5] was “inactive” in each case. Besides, the compound was classed as inactive in assay [8], in [4], in [6], in assay [7] and in assay [10].

For the compound `COC(OC)C(C)c1ccccc1` (stereo unspecified), the Potency result in [1], in [3] and in assay [9] was “inactive” throughout. Besides, the compound was classed as inactive in [4], in assay [6] and in assay [7].

`Cc1cc(C)cc([N+](=O)[O-])c1`: the Potency result in [1], in assay [2] and in assay [5] was “inactive” in each case. Besides, the compound was classed as inactive in assay [8], in assay [4], in assay [6], in assay [7] and in [10].

For `O=C(O)C(=O)Nc1cccc(-c2nn[nH]n2)c1`, the Potency result in assay [1], in assay [2] and in assay [5] was “inactive” throughout. Also, the compound was classed as inactive in assay [4], in assay [6] and in assay [10].

In the case of `NC(=O)C1(N2CCCCC2)CCN(CCCC(=O)c2ccc(F)cc2)CC1`, the Potency result in [1], in assay [3], in assay [9] and in assay [5] was “inactive” throughout. Also, the compound was called inactive in assay [8], in assay [4], in [6], in assay [7] and in [10].

On to `CCNC(=O)/C=C/c1cccc(Br)c1`, for which the Potency result in assay [1], in [3], in [9] and in assay [5] was “inactive” each time. In addition, the compound was called inactive in assay [4], in assay [6], in assay [7] and in assay [10].

As for `CCCCCC1CCCC(=O)O1` (stereo unspecified), the Potency result in assay [1], in assay [3] and in [5] was “inactive” throughout. Further, the call in [4], in assay [6], in assay [7] and in assay [10] was inactive.

For `CC(=O)c1ccc(OCC(=O)N2CCCCC2)cc1`, the Potency result in assay [1], in assay [3], in assay [9] and in assay [5] was “inactive” throughout. Further, the call in [8], in assay [4], in assay [6], in assay [7] and in [10] was inactive.

For the compound `Cc1ccc2c(c1)c1c3n2CCNC3CCC1` (stereo unspecified), the Potency result in assay [1] and in [5] was “inactive” each time. The Potency in assay [2] was 10.6 µM (active). The outcome in [6] and in assay [7] was inactive.

Consider `CCC(CO)CO`, for which the Potency entry in assay [1], in assay [2], in assay [9] and in assay [5] was “inactive” throughout. In addition, the call in [6], in assay [7] and in assay [10] was inactive.

Take `O=C1OC(=O)c2ccccc21`: the Potency entry in assay [1], in [3] and in assay [5] was “inactive” in each case. Besides, the compound was classed as inactive in assay [8], in [4], in assay [6], in [7] and in assay [10].

With `CCS(=O)(=O)CCn1c([N+](=O)[O-])cnc1C`, the Potency entry in assay [1], in [2] and in assay [5] was “inactive” each time. Also, the result in [8], in [4], in assay [6], in [7] and in assay [10] was inactive.

Turning to `C[Si]1(C)N[Si](C)(C)N[Si](C)(C)N1`, the Potency entry in assay [1], in assay [3] and in [5] was “inactive” in each case. Also, the compound was classed as inactive in [8], in [4], in [6], in assay [7] and in assay [10].

On to `CCCOCCOCCOCCO`, for which the Potency result in assay [1], in assay [2], in assay [9] and in assay [5] was “inactive” throughout. Further, the result in [6] and in [10] was inactive.

`Cc1cccc(Nc2ccncc2S(=O)(=O)NC(=O)NC(C)C)c1`: the Potency result in assay [1], in [2], in [9] and in [5] was “inactive” each time. The outcome in assay [4], in assay [6], in [7] and in assay [10] was inactive.

Consider `O=C(O)c1c(Cl)ccc(Cl)c1Cl`, for which the Potency entry in [1], in [3] and in assay [5] was “inactive” throughout. In addition, the outcome in [8], in [4], in assay [6], in assay [7] and in assay [10] was inactive.

For the compound `O=C(/C=C/c1ccccc1)NCCO`, the Potency result in assay [1], in [3] and in assay [5] was “inactive” in each case. The compound was called inactive in assay [8], in [4], in assay [6], in assay [7] and in assay [10].
